The text below walks through data of PubChem BioAssay (NCI).

Each structure is given as a SMILES string. The panel holds about 83,000 compounds, 20% with a hit somewhere; the sample as a whole holds those more often.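 In brief: 96-well plates, 48 h treatment, single concentration, percent growth endpoint.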 Activity calls are given as the source filed them. Rule for the calls: active = growth percent below 10; inactive = the rest.

In the test the test system is MOLT-4 leukemia. Put plainly: NCI-60 one-dose screen, 48 h (100 = growth as untreated, 0 = no growth, -100 = all killed). The note with it: 10 µM unless noted.
`CC[n+]1ccc2c(c1)C(=O)c1nccc3c1c-2nc1ccccc13`: the growth is -30% (active). With `COc1ccc(-c2csc(NC(=O)CN3CCN(c4cc5c(cc4F)c(=O)c(C(=O)O)cn5C4CC4)CC3)n2)cc1`, the growth is 24.2% (inactive). For the molecule `O=C1c2cc3c(cc2-c2c1c1cc(F)c(F)cc1c(=O)n2C[C@H](O)CO)OCO3`, the growth was -26% (active). For `Cn1c2ccccc2c2c3c(c4c5ccccc5n(CCCCCC#N)c4c21)C(=O)N(O)C3=O`, the growth is 1.13% (active). For the molecule `CCOC(=O)c1c2c(n3ccc(NC(=O)CCN4CCOCC4)cc13)C(=O)c1ncccc1C2=O`, the growth is 18.6% (inactive). Consider `Oc1ccccc1N=Cc1c(O)ccc2ccccc12`, for which the growth was 37.1% (inactive).

As for `O=c1ccc2cc3ccccc3cc2[nH]1`, the growth was 87.3% (inactive). With `O=C(Nc1ccc(Oc2ccc(F)cc2)c(Cl)c1)c1cccnc1`, the growth was 105% (inactive). For the molecule `CCCCCCCCCc1cc(CN2CCCCC2)c(O)c(CN2CCCCC2)c1`, the growth was 56% (inactive). Consider `CC/C(Cc1ccccc1)=C(\c1ccc(OCCN2CCCC2)cc1)c1ccc(OC(C)=O)cc1`, for which the growth was 55.2% (inactive). In the case of `C=C1CC[C@@H]2[C@](C)(COC(C)=O)[C@H](OC(C)=O)CC[C@@]2(C)[C@@H]1CC(Nc1ccc(S(=O)(=O)Nc2nc(C)cc(C)n2)cc1)C1=CCOC1=O` (stereo partly drawn), the growth is 24.6% (inactive). Take `COc1ccc2c(c1)C(=O)/C(=C/c1cccc(OCC(=O)Nc3nc4c(s3)CCCC4)c1)O2`: the growth was -47.8% (active). For `O=C([C@@H](COCc1ccccc1)N1C(=O)[C@@H](N2C(=O)OC[C@@H]2c2ccccc2)[C@H]1/C=C/c1ccccc1)N1CCC(CCN2CCCCC2)CC1`, the growth was 62.8% (inactive).
